Settings in all cases: mRNA level, 48 h; actives raise or lower the signal
Read-out in assay [1]: MYC, MYC (gene 4609)
Put plainly: LTEA_HepaRG_MYC: Life Technologies and Expression Analysis (LTEA) Assay for MYC using HepaRG (AID 2283518). Summed up:
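Expression changes were scored by TaqMan qRT-PCR with ACTB, GAPDH and POLR2A normalization. Cultures in serum-free induction medium received duplicate 8-point concentration series, highest 100 uM, for 48 h; DMSO (0.5%) served as baseline.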

Read-out in assay [2]: matrix metalloproteinase-3 (MMP3), MMP3 (gene 4314)
The assay is described as follows: LTEA_HepaRG_MMP3: Life Technologies and Expression Analysis (LTEA) Assay for matrix metalloproteinase-3 (MMP3) using HepaRG (AID 2283519). The procedure, abridged:
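HepaRG cells (~100,000/well) in serum-free induction medium were dosed in duplicate for 48 h with an 8-point half-log series from 100 uM, 0.5% DMSO. MMP3 mRNA was quantified by Fluidigm TaqMan qRT-PCR, normalized to three housekeeping genes.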

Read-out in assay [3]: Paternally Expressed 10 (PEG10), PEG10 (gene 23089)
The assay is described as follows: LTEA_HepaRG_PEG10: Life Technologies and Expression Analysis (LTEA) Assay for Paternally Expressed 10 (PEG10) using HepaRG (AID 2283520).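 For AC50: PEG10 transcript by qRT-PCR normalised to ACTB GAPDH and POLR2A.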 Summed up: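 Chemicals tested on HepaRG cells for 48 h, highest concentration 100 uM. PEG10 expression assessed by qRT-PCR relative to DMSO control.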

Read-out in assay [4]: Nuclear factor NF-kappa-B p105 subunit (Homo sapiens) (UniProt P19838)
Put plainly: LTEA_HepaRG_NFKB1: Life Technologies and Expression Analysis (LTEA) Assay for Nuclear Factor Kappa B Subunit 1 (NFKB1) using HepaRG (AID 2283521).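 Note: TaqMan qRT-PCR transcript normalised to ACTB GAPDH and POLR2A housekeeping genes.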 Summed up: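 Differentiated human HepaRG cells were exposed for 48 h in serum-free induction medium to eight concentrations (top 100 uM, half-log steps, 0.5% DMSO), in duplicate. NFKB1 mRNA was measured by TaqMan qRT-PCR, normalized to ACTB/GAPDH/POLR2A, and fitted bidirectionally against DMSO.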

Read-out in assay [5]: Protein phosphatase 2A (PPP2R4), PTPA (gene 5524)
Put plainly: LTEA_HepaRG_PPP2R4: Life Technologies and Expression Analysis (LTEA) Assay for Protein phosphatase 2A (PPP2R4) using HepaRG (AID 2283522). Summed up: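 Gene-expression endpoint in HepaRG hepatic cells: 48 h treatment across eight half-log concentrations up to 100 uM in 0.5% DMSO. PPP2R4 mRNA by qRT-PCR, normalized to three endogenous control genes.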

Read-out in assay [6]: Phosphatase and tensin (PTEN), PTEN (gene 5728)
Put plainly: LTEA_HepaRG_PTEN: Life Technologies and Expression Analysis (LTEA) Assay for Phosphatase and tensin (PTEN) using HepaRG (AID 2283523). Summed up: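 HepaRG cells, 48 h after plating, exposed in duplicate for 48 h in serum-free induction medium to 8 half-log concentrations up to 100 uM (0.5% DMSO). PTEN mRNA by qRT-PCR, normalized to ACTB, GAPDH, POLR2A; bidirectional fit versus DMSO.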

Read-out in assay [7]: solute carrier (SLC22A1), SLC22A1 (gene 6580)
Put plainly: LTEA_HepaRG_SLC22A1: Life Technologies and Expression Analysis (LTEA) Assay for solute carrier (SLC22A1) using HepaRG (AID 2283524). The procedure, abridged:
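Differentiated human HepaRG cells in serum-free induction medium, exposed 48 h in duplicate to 8-point half-log series from 100 µM top in 0.5% DMSO. SLC22A1 mRNA by TaqMan qRT-PCR normalized to ACTB, GAPDH, POLR2A; bidirectional fit versus DMSO.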

Read-out in assay [8]: Pyruvate Dehydrogenase Kinase 4 (PDK4), PDK4 (gene 5166)
The assay is described as follows: LTEA_HepaRG_PDK4: Life Technologies and Expression Analysis (LTEA) Assay for Pyruvate Dehydrogenase Kinase 4 (PDK4) using HepaRG (AID 2283525). Summed up: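 HepaRG cells plated 48 h, then switched to serum-free induction medium and exposed in duplicate for 48 h to 8 half-log concentrations from 100 uM in 0.5% DMSO. PDK4 mRNA measured by qRT-PCR, normalized to ACTB, GAPDH and POLR2A; bidirectional fit versus DMSO.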

Read-out in assay [9]: NAD(P)H dehydrogenase [quinone] 1 (NQO1), NQO1 (gene 1728)
The assay is described as follows: LTEA_HepaRG_NQO1: Life Technologies and Expression Analysis (LTEA) Assay for NAD(P)H dehydrogenase [quinone] 1 (NQO1) using HepaRG (AID 2283526). The procedure, abridged: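 Human HepaRG hepatic cells received chemicals for 48 h in serum-free induction medium with 0.5% DMSO, up to 100 uM. Expression was assessed by TaqMan qRT-PCR against housekeeping controls and fitted bidirectionally against DMSO.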

Read-out in assay [10]: Nuclear factor erythroid 2-related factor 2 (Homo sapiens) (UniProt Q16236)
Put plainly: LTEA_HepaRG_NFE2L2: Life Technologies and Expression Analysis (LTEA) Assay for Nuclear factor erythroid 2-related factor 2 (NFE2L2) Transcription Factor using HepaRG (AID 2283527).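 For outcome: TaqMan qRT-PCR transcript level normalised to ACTB GAPDH and POLR2A housekeeping genes.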 The procedure, abridged:
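Differentiated human HepaRG cells, serum-free induction medium, exposed 48 h in duplicate to eight half-log concentrations up to 100 uM in 0.5% DMSO. NFE2L2 mRNA by Fluidigm TaqMan qRT-PCR, normalised to ACTB, GAPDH, POLR2A; bidirectional change versus DMSO.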

Read-out in assay [11]: succinate dehydrogenase complex iron sulfur subunit B (SDHB), SDHB (gene 6390)
Put plainly: LTEA_HepaRG_SDHB: Life Technologies and Expression Analysis (LTEA) Assay for succinate dehydrogenase complex iron sulfur subunit B (SDHB) using HepaRG (AID 2283528). Summed up: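 HepaRG, 48 h exposure, 8-pt half-log series from 100 uM in 0.5% DMSO, duplicates. Readout: SDHB mRNA by Fluidigm qRT-PCR vs housekeeping genes; bidirectional fit relative to DMSO.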

Read-out in assay [12]: Signal transducer and activator of transcription 3 (Homo sapiens) (UniProt P40763)
Put plainly: LTEA_HepaRG_STAT3: Life Technologies and Expression Analysis (LTEA) Assay for Signal transducer and activator of transcription (STAT3) using HepaRG (AID 2283529). The procedure, abridged:
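Differentiated HepaRG cells, serum-free induction medium, dosed 48 h in duplicate, 8 half-log concentrations from 100 uM in 0.5% DMSO. STAT3 mRNA by qRT-PCR, normalised to ACTB, GAPDH, POLR2A; bidirectional fit versus DMSO.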

Read-out in assay [13]: solute carrier (SLCO1B1), SLCO1B1 (gene 10599)
The assay is described as follows: LTEA_HepaRG_SLCO1B1: Life Technologies and Expression Analysis (LTEA) Assay for solute carrier (SLCO1B1) using HepaRG (AID 2283530). Summed up:
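Human HepaRG cultures treated for 48 h with an eight-concentration half-log series topping at 100 uM; SLCO1B1 measured by qRT-PCR and fitted bidirectionally relative to DMSO.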

Read-out in assay [14]: Transforming Growth Factor (TGFA), TGFA (gene 7039)
The assay is described as follows: LTEA_HepaRG_TGFA: Life Technologies and Expression Analysis (LTEA) Assay for Transforming Growth Factor (TGFA) using HepaRG (AID 2283532). Summed up: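 Differentiated HepaRG cells exposed 48 hours in serum-free induction medium, 0.5% DMSO vehicle, 8-point half-log series from 100 uM, in duplicate. TGFA mRNA by TaqMan qRT-PCR, normalised to ACTB, GAPDH, POLR2A; bidirectional fit versus DMSO.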

Read-out in assay [15]: TIMP1, TIMP1 (gene 7076)
Put plainly: LTEA_HepaRG_TIMP1: Life Technologies and Expression Analysis (LTEA) Assay for TIMP1 using HepaRG (AID 2283534).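 For outcome: TaqMan qRT-PCR signal normalized to ACTB GAPDH and POLR2A housekeeping genes.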 The procedure, abridged:
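TIMP1 induction or repression in HepaRG cells after 48 h chemical exposure (eight concentrations, highest 100 uM), assessed by normalized qRT-PCR with bidirectional fitting to DMSO controls.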

Read-out in assay [16]: Tumor necrosis factor receptor 1 (TNFRSF1A), TNFRSF1A (gene 7132)
The assay is described as follows: LTEA_HepaRG_TNFRSF1A: Life Technologies and Expression Analysis (LTEA) Assay for Tumor necrosis factor receptor 1 (TNFRSF1A) using HepaRG (AID 2283535). The procedure, abridged: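 Assay uses 48 h chemical treatment of differentiated HepaRG monolayers, tested in duplicate at eight concentrations from 100 uM downward in 0.5% DMSO. mRNA is normalized to ACTB, GAPDH and POLR2A, with induction or suppression fitted relative to vehicle.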

Read-out in assay [17]: Thyroid Hormone Responsive (THRSP), THRSP (gene 7069)
The assay is described as follows: LTEA_HepaRG_THRSP: Life Technologies and Expression Analysis (LTEA) Assay for Thyroid Hormone Responsive (THRSP) using HepaRG (AID 2283536). Summed up: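 Differentiated HepaRG cells treated 48 h in serum-free induction medium with 8 half-log concentrations up to 100 uM (0.5% DMSO), duplicates. THRSP mRNA by TaqMan qRT-PCR normalised to ACTB, GAPDH, POLR2A; bidirectional fit versus DMSO.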

Read-out in assay [18]: Cellular tumor antigen p53 (Homo sapiens) (UniProt P04637)
Put plainly: LTEA_HepaRG_TP53: Life Technologies and Expression Analysis (LTEA) Assay for Tumor Protein P53 (TP53) using HepaRG (AID 2283537). The procedure, abridged: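 HepaRG, 48 h exposure, top 100 uM, half-log 8-point, 0.5% DMSO vehicle, duplicates. Read: TP53 mRNA by TaqMan qRT-PCR, normalised to ACTB/GAPDH/POLR2A; bidirectional fit vs DMSO.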

Read-out in assay [19]: Transforming Growth Factor (TGFB1), TGFB1 (gene 7040)
Put plainly: LTEA_HepaRG_TGFB1: Life Technologies and Expression Analysis (LTEA) Assay for Transforming Growth Factor (TGFB1) Transporter using HepaRG (AID 2283533). The procedure, abridged:
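Eight-point concentration-response (max 100 uM, half-log) in HepaRG under serum-free induction conditions, 48 h. TGFB1 mRNA by qRT-PCR, housekeeping-normalized.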

Read-out in assay [20]: sulfotransferase 2A1 (SULT2A1), SULT2A1 (gene 6822)
The assay is described as follows: LTEA_HepaRG_SULT2A1: Life Technologies and Expression Analysis (LTEA) Assay for sulfotransferase 2A1 (SULT2A1) using HepaRG (AID 2283531). The procedure, abridged: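 Gene-expression endpoint in a human liver cell line: SULT2A1 mRNA change after 48 h chemical treatment, curves fitted in both directions relative to 0.5% DMSO vehicle. Concentrations spanned eight half-log steps from 100 uM.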

One may read the AC50 as the concentration at which the activity in the assay is half-maximal.

SMILES strings stand for the structures. Calls of active or inactive are those of the source. Rule for the calls: active = hit-call score of the fitted dose curve at least 0.9, where 1 is the maximum; inactive = score below 0.9.

Cellular tumor antigen p53 (Homo sapiens), sequence (P04637 whole entry, looked up): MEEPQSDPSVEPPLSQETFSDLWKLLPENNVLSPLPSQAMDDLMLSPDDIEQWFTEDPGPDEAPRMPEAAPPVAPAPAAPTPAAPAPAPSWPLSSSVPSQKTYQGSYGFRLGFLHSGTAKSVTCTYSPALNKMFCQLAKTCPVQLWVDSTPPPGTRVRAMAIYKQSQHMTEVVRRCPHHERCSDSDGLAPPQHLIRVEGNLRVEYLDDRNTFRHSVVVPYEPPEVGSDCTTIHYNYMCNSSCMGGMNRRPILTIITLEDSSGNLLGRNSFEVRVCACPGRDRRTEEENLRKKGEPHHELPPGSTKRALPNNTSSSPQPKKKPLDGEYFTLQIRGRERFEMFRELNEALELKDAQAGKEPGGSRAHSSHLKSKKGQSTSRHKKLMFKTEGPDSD
Nuclear factor NF-kappa-B p105 subunit (Homo sapiens), sequence (P19838 whole entry, looked up): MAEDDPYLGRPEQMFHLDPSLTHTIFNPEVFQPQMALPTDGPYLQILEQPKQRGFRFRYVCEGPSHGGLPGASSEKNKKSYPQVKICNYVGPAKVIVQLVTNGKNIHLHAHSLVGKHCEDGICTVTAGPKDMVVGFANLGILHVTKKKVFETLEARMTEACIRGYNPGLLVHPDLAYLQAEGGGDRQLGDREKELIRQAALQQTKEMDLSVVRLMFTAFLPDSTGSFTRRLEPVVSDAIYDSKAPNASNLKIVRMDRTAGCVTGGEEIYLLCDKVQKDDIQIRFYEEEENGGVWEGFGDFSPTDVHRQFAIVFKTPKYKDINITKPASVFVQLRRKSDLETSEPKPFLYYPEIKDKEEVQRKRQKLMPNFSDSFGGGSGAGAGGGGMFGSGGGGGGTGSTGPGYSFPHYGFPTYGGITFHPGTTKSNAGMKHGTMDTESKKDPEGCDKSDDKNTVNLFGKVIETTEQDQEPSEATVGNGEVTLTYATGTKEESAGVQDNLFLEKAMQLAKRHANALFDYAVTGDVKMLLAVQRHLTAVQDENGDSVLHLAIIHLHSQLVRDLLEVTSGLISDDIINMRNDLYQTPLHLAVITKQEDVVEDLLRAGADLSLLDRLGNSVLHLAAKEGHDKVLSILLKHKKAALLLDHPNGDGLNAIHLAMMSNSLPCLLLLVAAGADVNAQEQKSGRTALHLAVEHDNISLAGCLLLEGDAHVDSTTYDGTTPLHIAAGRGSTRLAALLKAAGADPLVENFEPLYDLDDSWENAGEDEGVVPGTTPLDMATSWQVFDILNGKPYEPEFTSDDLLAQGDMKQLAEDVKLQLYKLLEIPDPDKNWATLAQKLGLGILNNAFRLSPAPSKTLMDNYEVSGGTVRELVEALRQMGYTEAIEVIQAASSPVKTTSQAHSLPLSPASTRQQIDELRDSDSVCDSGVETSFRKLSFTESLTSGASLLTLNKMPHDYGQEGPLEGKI
Signal transducer and activator of transcription 3 (Homo sapiens), sequence (P40763 whole entry, looked up): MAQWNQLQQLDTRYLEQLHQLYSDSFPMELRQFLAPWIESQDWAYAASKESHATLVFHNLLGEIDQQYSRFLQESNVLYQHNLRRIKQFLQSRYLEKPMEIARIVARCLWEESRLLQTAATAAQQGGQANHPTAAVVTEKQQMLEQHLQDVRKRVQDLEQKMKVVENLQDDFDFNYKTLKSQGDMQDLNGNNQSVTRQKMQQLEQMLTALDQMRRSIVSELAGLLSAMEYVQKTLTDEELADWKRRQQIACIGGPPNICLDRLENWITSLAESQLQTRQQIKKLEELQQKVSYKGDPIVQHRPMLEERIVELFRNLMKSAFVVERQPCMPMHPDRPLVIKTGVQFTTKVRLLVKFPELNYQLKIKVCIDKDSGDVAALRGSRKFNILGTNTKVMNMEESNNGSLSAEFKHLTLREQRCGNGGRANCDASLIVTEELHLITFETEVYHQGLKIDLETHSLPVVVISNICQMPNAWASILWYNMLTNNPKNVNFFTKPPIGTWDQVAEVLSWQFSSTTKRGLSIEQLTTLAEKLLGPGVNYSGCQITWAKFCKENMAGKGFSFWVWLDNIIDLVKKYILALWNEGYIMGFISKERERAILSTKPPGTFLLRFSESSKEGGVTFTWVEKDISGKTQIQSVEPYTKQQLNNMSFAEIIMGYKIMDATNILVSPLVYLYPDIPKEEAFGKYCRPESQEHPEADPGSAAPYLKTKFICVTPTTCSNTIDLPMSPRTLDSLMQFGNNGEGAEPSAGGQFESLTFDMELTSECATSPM
Nuclear factor erythroid 2-related factor 2 (Homo sapiens), sequence (Q16236 whole entry, looked up): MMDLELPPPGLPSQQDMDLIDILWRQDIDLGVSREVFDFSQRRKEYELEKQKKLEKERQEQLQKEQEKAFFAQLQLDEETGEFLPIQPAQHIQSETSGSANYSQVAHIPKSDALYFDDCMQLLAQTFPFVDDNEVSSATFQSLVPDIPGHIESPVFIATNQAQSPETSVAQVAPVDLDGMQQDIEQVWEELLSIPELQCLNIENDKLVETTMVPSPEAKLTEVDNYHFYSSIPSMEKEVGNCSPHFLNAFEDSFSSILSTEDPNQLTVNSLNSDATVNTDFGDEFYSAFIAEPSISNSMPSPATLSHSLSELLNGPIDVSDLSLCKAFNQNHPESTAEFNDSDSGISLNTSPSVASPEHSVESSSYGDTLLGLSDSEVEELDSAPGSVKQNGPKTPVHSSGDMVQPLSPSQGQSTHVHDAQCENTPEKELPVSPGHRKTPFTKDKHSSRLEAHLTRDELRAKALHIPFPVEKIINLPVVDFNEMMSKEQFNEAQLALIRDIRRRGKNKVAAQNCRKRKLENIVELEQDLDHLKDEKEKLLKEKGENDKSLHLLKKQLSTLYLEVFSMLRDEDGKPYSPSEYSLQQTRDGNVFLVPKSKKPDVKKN

On to `C#CCOS(=O)OC1CCCCC1Oc1ccc(C(C)(C)C)cc1` (stereo not drawn), for which the AC50 was 22.8 µM (active) in assay [1]; 24.2 µM (active) in [3]; 29.8 µM (active) in assay [5]; 30.7 µM (active) in assay [6]; 20.7 µM (active) in assay [7]; 50 µM (active) in [8]. In addition, the AC50 in assay [9] is 22.9 µM (active); in [11] it was 30.5 µM (active); in assay [12], 36.3 µM (active); in assay [13], 29.2 µM (active); in assay [14], 22.2 µM (active); in assay [15], 26.5 µM (active). Besides, the AC50 in assay [16] is 26.1 µM (active); in assay [18] it was 58.4 µM (active). For the same compound, the outcome in [2], in assay [4], in assay [10] and in [17] was inactive.

For `CCNc1nc(Cl)nc(NC(C)C)n1`, the call in [1], in [3], in assay [4], in [5], in assay [6] and in assay [7] was inactive. The call in [8], in [9], in [10], in assay [11], in assay [12] and in assay [13] was inactive. The result in assay [14], in [15], in assay [16], in assay [17] and in assay [18] was inactive.

As for `CC(C)(C)c1ccc(CSc2cnn(C(C)(C)C)c(=O)c2Cl)cc1`, the concentration at half-maximal activity (AC50) is 2.84 µM (active) in assay [1]; 1.01 µM (active) in assay [3]; 1.84 µM (active) in [5]; 2.71 µM (active) in [7]; 9.92 µM (active) in assay [8]; 26.7 µM (active) in [10]. The half-maximal activity concentration (AC50) in [11] was 1.54 µM (active); in assay [13], 2.34 µM (active); in assay [14], 2.96 µM (active); in assay [17], 9.85 µM (active); in assay [18], 2.82 µM (active). Moreover, the call in [2], in assay [6], in assay [9], in assay [12], in assay [19] and in [16] was inactive.

Regarding `CNC(=S)S`, the result in assay [1], in assay [2], in assay [3], in assay [4], in [5] and in [6] was inactive. Further, the compound was called inactive in [7], in assay [8], in assay [9], in assay [10], in assay [11] and in assay [12]. Besides, the result in [13], in assay [20], in [14], in [16], in assay [17] and in assay [18] was inactive.

With `COP(N)(=O)SC` (stereo not drawn), the call in [1], in [3], in assay [4], in assay [5], in assay [6] and in [7] was inactive. Further, the outcome in [8], in assay [9], in [10], in [11], in [12] and in assay [13] was inactive. Also, the call in assay [14], in assay [19], in assay [16], in assay [17] and in assay [18] was inactive.

As to `COP(=S)(OC)Oc1nc(Cl)c(Cl)cc1Cl`, the compound was classed as inactive in [1], in assay [2], in [5], in assay [6], in assay [7] and in assay [8]. Besides, the call in [9], in assay [10], in [11], in assay [12], in [13] and in assay [14] was inactive. For the same compound, the result in [16], in assay [17] and in assay [18] was inactive. For the same compound, the half-maximal activity concentration (AC50) in [3] was 69 µM (active).
